Hits are enriched below; roughly 6.6% of the tested compounds scored in any of these assays.
Autofluor counter: compound fluorescence in toxin protease inhibitor counterscreen; compound autofluorescence counterscreen, microsphere flow cytometry; hits give high values; fluorescence intensity (test concentration not listed); 360,000 tested, 3.1% active; AID 624483; in the data active = fluorescence intensity above about 16000; inconclusive = no clear call, values can overlap the other calls
BoNT F protease: inhibitors of Botulinum neurotoxin F light chain protease. 360,000 tested, 0.22% active. inhibition, % at 10 µM. AID 588497. Multiplex microsphere protease cleavage assay, flow cytometry; in the data active = inhibition above about 35%, passing the limit was not always enough; inconclusive = no clear call, values can overlap the other calls; note: plate controls were buffer without enzyme for full effect and enzyme alone for no effect
GDH-TPI counter: inhibits GDH-TPI coupling enzymes, artifact for Mtb FBA screen; GDH-TPI coupled enzyme counterscreen, NADH absorbance; inhibition, % at 4.8 µM; 360,000 tested, 1.2% active; AID 588335; in the data active = inhibition above about 30%;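 note: 0% = DMSO wells and 100% = wells lacking the enzyme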
Anthrax LF prot: inhibitors of Bacillus anthracis lethal factor protease; inhibition, % at 10 µM; multiplex microsphere protease cleavage assay, LF; P15917; 360,000 tested, 0.12% active; AID 588501; note: plate controls were buffer without enzyme for full effect and enzyme alone for no effect
Mtb FBA inh: inhibitors of M. tuberculosis fructose-bisphosphate aldolase | purified M. tuberculosis FBA, fluorescence read-out | inhibition, % at 1 µM | 360,000 tested, 2.3% active | AID 588726; in the data active = inhibition above about 27%;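 note: 0% = vehicle and 100% = reference inhibitor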
BoNT-A LC inh2: inhibitors of Botulinum neurotoxin A light chain protease. 360,000 tested, 0.17% active. multiplex microsphere protease substrate cleavage, flow cytometry. inhibition, % at 10 µM; note: plate controls were buffer without enzyme for full effect and enzyme alone for no effect
* = called active by the depositor; ? = inconclusive; . = no result shown; + = active, no number. Cut-off read from the data, not from the text of the source, unless noted: active = inhibition above about 30%; inconclusive = no clear call, values can overlap the other calls; inactive = below that.

SMILES	Autofluor counter	BoNT F protease	GDH-TPI counter	Anthrax LF prot	Mtb FBA inh	BoNT-A LC inh2
COc1ccc(CN(CCN(C)C)Cc2ccccc2)c(OC)c1	20994*	-3	-4	-8	2	-1
Cc1cc(C)c2nc3sc(=Cc4ccc(-c5ccccc5C(=O)O)o4)c(=O)n3c2c1	3590	6	1	6	-2	0
O=[N+]([O-])c1ccc(Nc2nccc(Cl)n2)cc1	5574	0	18	-9	3	0
O=C1C(c2ccc(F)cc2)N(Cc2ccc3c(c2)OCO3)C(=O)CN1C1CCCC1 (configuration not stated)	25677*	-14	-1	-1	-2	-10
NC(N)=NS(=O)(=O)c1ccc(NC(=S)NC(=O)/C=C/c2ccco2)cc1	10623	7	57*	5	-5	1
COc1ccc(OCCN2CCC(C(=O)NC(c3ccsc3)c3ccccc3C)CC2)cc1 (configuration not stated)	3527	-6	1	-7	-3	0
CN(C)CCNC(=O)c1cccc(-c2cccc3nccn23)c1	3782	1	4	-2	13	0
Cc1ccc(S(=O)(=O)N(c2nc(NC(C)C)nc(NC(C)C)n2)n2cnnc2)cc1	10358	4	-4	-5	1	1
Nc1cc(Cl)nc(N/N=C/c2ccccc2[N+](=O)[O-])n1	3007	-4	7	-8	1	0
CC1(C)CN(c2ccccc2)N(Cc2ccc(F)cc2)C1=O	18014*	11	0	-1	1	8
O=C(CSc1nnnn1-c1ccc(Cl)cc1)N1CCc2ccccc2C1	21981*	3	1	2	2	1
COc1ccccc1C(=O)COC(=O)C1(C)CC1(Cl)Cl (configuration not stated)	3956	1	13	1	-1	0
Cn1ccc2c(-c3ccc(C(N)=O)cc3)cc3c(c21)C1CCC3O1 (configuration not stated)	5374	-5	.	-2	7	-1
NC(N)=NN=C1c2ccccc2-c2ccccc21	8153	82*	12	49*	6	2
CC(=NCc1cccnc1)c1c(O)n(-c2ccccc2C)c(=O)[nH]c1=O	20266*	-5	8	2	0	-2
Cc1cc(OCC(=O)OCC(=O)NCc2ccc3c(c2)OCO3)ccc1Cl	?	3	2	3	-1	3
CC(C)Cc1nnc(NC(=O)c2cc(-c3ccccc3)nc3ccccc23)s1	16445*	-2	28	-1	-2	-1
CCOc1ccccc1-n1nnnc1SCc1nc2ccccc2s1	17496*	-8	5	-3	0	-4
O=C(Nc1ccccc1Cl)N1CCSc2ccccc21	5791	4	6	-7	-1	0
c1nc(SSc2ncnc3nc[nH]c23)c2[nH]cnc2n1	4463	18	19	-3	-1	1
COc1ccc(-c2ccnc3c(C#N)cnn23)cc1	3329	6	13	-1	171*	0
COc1ccc2c(c1)/C(=C\c1cccc(/C=C3/C(=O)Nc4ccc(OC)cc43)n1)C(=O)N2	4018	-2	33*	-10	-1	1
COC(=O)c1cccc(-c2ccc(/C=N/N3C(=O)C4C5C=CC(C6CC56)C4C3=O)o2)c1 (configuration not stated)	3639	0	8	-2	0	0
CCOc1ccc(OCCSc2nc3ccccc3[nH]2)cc1	10751	3	-4	0	-3	0
Cc1c(NC(=S)NC(=O)Cc2ccccc2)cccc1C(=O)O	21800*	-1	1	-3	-3	?
SMILES	Autofluor counter	BoNT F protease	GDH-TPI counter	Anthrax LF prot	Mtb FBA inh	BoNT-A LC inh2
Cc1cc(=O)oc(C)c1C(=O)NCCCN1CCN(c2ccc(F)cc2)CC1	11577	-10	40*	-3	-2	-1
C=CCn1c(SCC(=O)Nc2ccccc2CC)nnc1-c1ccncc1	23141*	0	1	-6	3	1
Cc1cccc(C)c1NC(=O)CN(C)C(=O)c1ccc(OCc2ccccc2)cc1	3679	-6	-12	-4	3	0
N#Cc1nc(-c2cccs2)oc1NCCc1ccccc1	2093	0	15	-8	+	-1
Cc1ccc2c(c1)[nH]c1c(=O)n(CCCN3CCOCC3)cnc12	2320	-2	2	-1	13	0
Cc1sc(NC(=O)c2ccco2)c(C(c2cccnc2)N2CCN(C)CC2)c1C (configuration not stated)	8560	-7	27	-18	0	1
CC(C)C(=O)Nc1ccc(C(=O)NNC(=O)NC2CCCCC2)cc1	17675*	11	-8	-10	0	?
CC1COC(Cn2c3ccccc3c3ccccc32)O1 (configuration not stated)	4818	?	6	-32	1	?
CCOCC(=O)Nc1ccccc1C(=O)O	4950	-6	-7	-8	2	-1
Cc1cc(Nc2ccc3c(c2)OCCO3)c2ccccc2n1	2997	-8	15	-2	-2	1
Cc1nnc(SCC(=O)N/N=C/c2cc(Cl)c(O)c(Cl)c2)s1	2436	-3	35*	0	-4	0
CCN1c2ccccc2-c2nc3ccccc3n2C1c1ccco1 (configuration not stated)	11555	-22	9	-3	+	-5
O=C(NCC1CCCO1)C(=O)N/N=C/c1ccc(O)c(Cl)c1 (configuration not stated)	4498	0	55*	-2	3	-1
CC(C)(C)N(Cc1ccccc1)C(=O)CSc1nnc(CNc2ccc(F)cc2)o1	17024*	13	1	-10	-2	10
Cc1cc(=O)[nH]c(N2CCN(Cc3ccccc3)CC2)n1	10349	-8	-7	-1	2	-1
COc1ccc(NC(=O)CN(c2ccc(C)cc2)S(=O)(=O)c2c(C)nn(C)c2C)cc1OC	22939*	2	-11	-4	-1	0
Cc1cccc(NC(=S)N(CCN(C)C)C(C)c2ccccn2)c1 (configuration not stated)	22805*	-2	-6	-2	0	1
Cc1c(OCC(=O)Nc2cccnc2)ccc2c3c(c(=O)oc12)CCC3	6435	0	6	-1	6	0
COc1ccc(OC(=O)OCc2ccccc2)cc1	3633	-4	5	1	-3	0
N/C(=N\N=C\c1ccc(O)c(O)c1)c1nonc1N	4628	0	41*	0	-2	0
Cc1nn(-c2ccccc2)c(N)c1N=Nc1cccnc1	2015	-8	23	2	-2	-1
CCN(CC)c1ccc(-c2nn3c(-c4n[nH]c5c4CCC5)nnc3s2)cc1	3172	2	24	9	40*	11
O=c1nc(/C=C/c2cccn2-c2ccc([N+](=O)[O-])cc2)cc(C(F)(F)F)[nH]1	2104	1	14	-2	-1	0
CCOCCCn1c(=NC(=O)c2cccs2)c(C#N)cc2c(=O)n3cccc(C)c3nc21	4037	6	13	5	+	21

Bioassay records from PubChem.
